{"source": "paper PMC7862700", "about": "“An all-to-all approach to the identification of sequence-specific readers for epigenetic DNA modifications on cytosine”", "assay_in_all_cases": "DAPPL (digital affinity profiling via proximity ligation, sequencing); 10 mM Tris-HCl pH 7.5, 50 mM NaCl, 1 mM DTT, 4% glycerol, room temperature, 30 min; GST-TFs on glutathione beads, 16-mer random dsDNA library, 0.1% formaldehyde crosslink after washing; high values mean tight binding", "key": {"[1]": {"biological_target": "T1, FEV (Homo sapiens, UniProt Q99581 1-238)", "T1 sequence": "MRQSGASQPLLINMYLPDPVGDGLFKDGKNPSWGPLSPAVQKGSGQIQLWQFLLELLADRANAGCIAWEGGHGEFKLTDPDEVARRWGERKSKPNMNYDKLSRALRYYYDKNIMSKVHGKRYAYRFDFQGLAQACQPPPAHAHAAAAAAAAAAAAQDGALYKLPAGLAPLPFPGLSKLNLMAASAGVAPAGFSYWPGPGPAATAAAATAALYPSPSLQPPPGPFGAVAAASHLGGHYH", "conditions": "protein: recombinant; tags: N-terminal GST; dsDNA, one strand shown", "procedure,_shortened": "(§1)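 Yeast served to express human transcription factors as GST fusions, which were then captured on glutathione beads and labelled with DNA barcodes. Pooled with a tag-only sample, they were incubated with 200 nmole of a 16-mer random double-stranded DNA library for 30 min at room temperature in Tris/NaCl/DTT/glycerol buffer, washed, crosslinked with 0.1% formaldehyde, ligated by proximity, amplified by PCR and sequenced. Dividing each hexamer's read frequency for a factor by its frequency for the tag-only sample gives the binding signal.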"}, "[2]": {"biological_target": "ETV5 (Homo sapiens, UniProt P41161 1-510)", "sequence (P41161 whole entry)": "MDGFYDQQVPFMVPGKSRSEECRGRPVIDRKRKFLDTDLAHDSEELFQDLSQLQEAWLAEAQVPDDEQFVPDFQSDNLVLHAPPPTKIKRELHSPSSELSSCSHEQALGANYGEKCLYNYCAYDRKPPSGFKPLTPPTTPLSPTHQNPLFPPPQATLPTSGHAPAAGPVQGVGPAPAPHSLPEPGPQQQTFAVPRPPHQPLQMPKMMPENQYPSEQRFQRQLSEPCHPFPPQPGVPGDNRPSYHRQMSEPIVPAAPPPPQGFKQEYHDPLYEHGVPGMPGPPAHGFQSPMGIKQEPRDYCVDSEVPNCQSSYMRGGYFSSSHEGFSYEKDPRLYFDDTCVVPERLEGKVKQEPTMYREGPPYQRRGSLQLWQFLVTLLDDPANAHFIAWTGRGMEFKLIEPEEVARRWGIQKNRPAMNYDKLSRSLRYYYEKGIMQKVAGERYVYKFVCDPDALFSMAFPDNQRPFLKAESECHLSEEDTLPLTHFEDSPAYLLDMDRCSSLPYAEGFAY", "conditions": "protein: recombinant; tags: N-terminal GST; dsDNA, one strand shown", "procedure,_shortened": "as §1"}, "[3]": {"biological_target": "HSF1 (Homo sapiens, UniProt Q00613 1-529)", "sequence (Q00613 whole entry)": "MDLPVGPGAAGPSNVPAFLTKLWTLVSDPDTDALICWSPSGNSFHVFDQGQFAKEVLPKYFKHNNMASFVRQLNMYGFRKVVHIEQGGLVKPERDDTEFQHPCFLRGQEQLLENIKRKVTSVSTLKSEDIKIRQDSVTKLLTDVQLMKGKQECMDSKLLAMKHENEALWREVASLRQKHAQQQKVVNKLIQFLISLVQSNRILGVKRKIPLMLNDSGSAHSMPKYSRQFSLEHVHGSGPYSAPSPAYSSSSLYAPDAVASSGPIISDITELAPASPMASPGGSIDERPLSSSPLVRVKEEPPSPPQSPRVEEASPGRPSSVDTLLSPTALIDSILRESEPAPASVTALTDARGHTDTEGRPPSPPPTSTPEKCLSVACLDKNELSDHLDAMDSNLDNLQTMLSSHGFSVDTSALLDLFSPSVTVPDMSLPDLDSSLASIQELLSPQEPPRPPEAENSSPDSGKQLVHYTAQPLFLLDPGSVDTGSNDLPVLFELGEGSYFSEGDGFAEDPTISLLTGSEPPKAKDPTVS", "conditions": "protein: recombinant; tags: N-terminal GST; chain copies: 3; dsDNA, one strand shown", "procedure,_shortened": "as §1"}, "[4]": {"biological_target": "T2, SPIC (Homo sapiens, UniProt Q8N5J4 1-248)", "T2 sequence": "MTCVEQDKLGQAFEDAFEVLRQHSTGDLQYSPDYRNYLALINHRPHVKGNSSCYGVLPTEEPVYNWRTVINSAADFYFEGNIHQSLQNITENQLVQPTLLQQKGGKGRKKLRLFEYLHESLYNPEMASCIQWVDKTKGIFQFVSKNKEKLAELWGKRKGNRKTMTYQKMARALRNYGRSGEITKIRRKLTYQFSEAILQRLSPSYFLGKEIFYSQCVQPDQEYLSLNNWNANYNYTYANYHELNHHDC", "conditions": "protein: recombinant; tags: N-terminal GST; dsDNA, one strand shown", "procedure,_shortened": "as §1"}, "[5]": {"biological_target": "ELF4 (Homo sapiens, UniProt Q99607 1-663)", "sequence (Q99607 whole entry)": "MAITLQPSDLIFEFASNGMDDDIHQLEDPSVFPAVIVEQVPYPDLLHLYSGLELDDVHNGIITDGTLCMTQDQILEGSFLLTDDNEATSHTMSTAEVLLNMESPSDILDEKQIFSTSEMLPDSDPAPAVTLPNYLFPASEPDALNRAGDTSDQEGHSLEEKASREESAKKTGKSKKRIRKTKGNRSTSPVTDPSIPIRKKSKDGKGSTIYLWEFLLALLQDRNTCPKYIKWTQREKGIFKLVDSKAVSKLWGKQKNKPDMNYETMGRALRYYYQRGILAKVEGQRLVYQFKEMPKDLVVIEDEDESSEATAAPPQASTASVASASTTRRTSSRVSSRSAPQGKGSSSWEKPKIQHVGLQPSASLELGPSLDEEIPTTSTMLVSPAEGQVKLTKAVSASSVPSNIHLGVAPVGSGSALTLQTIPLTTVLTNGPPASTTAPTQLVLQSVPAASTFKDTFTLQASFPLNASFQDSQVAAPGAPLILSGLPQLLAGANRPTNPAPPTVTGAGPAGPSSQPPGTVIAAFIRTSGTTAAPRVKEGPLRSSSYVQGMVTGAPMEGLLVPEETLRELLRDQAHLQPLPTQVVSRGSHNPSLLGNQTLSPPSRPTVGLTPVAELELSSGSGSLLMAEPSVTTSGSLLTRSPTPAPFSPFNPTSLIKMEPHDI", "conditions": "protein: recombinant; tags: N-terminal GST; dsDNA, one strand shown", "procedure,_shortened": "as §1"}, "[6]": {"biological_target": "T3, ELK4 (Homo sapiens, UniProt P28324-2 1-405)", "T3 sequence": "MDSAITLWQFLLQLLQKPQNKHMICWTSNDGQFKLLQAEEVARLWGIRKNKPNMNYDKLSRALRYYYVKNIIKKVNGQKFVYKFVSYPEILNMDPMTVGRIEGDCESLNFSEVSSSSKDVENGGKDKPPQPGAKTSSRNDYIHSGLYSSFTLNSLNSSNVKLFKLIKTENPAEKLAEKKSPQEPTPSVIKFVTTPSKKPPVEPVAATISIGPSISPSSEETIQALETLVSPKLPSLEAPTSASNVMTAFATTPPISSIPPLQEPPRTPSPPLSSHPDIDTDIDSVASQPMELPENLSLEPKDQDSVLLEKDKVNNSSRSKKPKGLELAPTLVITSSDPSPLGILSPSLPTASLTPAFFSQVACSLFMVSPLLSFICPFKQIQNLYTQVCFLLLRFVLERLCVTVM", "conditions": "protein: recombinant; tags: N-terminal GST; dsDNA, one strand shown", "procedure,_shortened": "as §1"}, "[7]": {"biological_target": "T4, ETV2 (Homo sapiens, UniProt O00321 1-342)", "T4 sequence": "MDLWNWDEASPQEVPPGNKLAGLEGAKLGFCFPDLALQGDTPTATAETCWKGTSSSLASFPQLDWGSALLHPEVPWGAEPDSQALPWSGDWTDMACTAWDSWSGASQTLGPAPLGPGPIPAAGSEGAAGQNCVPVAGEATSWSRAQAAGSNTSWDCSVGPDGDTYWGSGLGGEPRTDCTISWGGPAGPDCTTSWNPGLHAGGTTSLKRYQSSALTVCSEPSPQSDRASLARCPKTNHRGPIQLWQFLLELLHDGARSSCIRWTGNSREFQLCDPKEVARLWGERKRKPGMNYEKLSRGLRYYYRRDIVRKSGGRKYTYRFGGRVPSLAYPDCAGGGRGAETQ", "conditions": "protein: recombinant; tags: N-terminal GST; dsDNA, one strand shown", "procedure,_shortened": "as §1"}, "[8]": {"biological_target": "T5, ELF3 (Homo sapiens, UniProt P78545 1-371)", "T5 sequence": "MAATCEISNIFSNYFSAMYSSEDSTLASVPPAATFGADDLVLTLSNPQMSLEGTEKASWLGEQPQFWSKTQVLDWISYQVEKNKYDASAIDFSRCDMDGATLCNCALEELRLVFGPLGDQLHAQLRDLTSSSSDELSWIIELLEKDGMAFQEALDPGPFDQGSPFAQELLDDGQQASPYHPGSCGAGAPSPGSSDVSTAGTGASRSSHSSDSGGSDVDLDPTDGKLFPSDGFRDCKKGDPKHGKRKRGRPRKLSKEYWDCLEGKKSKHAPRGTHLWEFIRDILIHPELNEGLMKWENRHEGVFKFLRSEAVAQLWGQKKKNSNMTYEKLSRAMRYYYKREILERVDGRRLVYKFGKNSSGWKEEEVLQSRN", "conditions": "protein: recombinant; tags: N-terminal GST; dsDNA, one strand shown", "procedure,_shortened": "as §1"}, "[9]": {"biological_target": "CRX (Homo sapiens, UniProt O43186 1-299)", "sequence (O43186 whole entry)": "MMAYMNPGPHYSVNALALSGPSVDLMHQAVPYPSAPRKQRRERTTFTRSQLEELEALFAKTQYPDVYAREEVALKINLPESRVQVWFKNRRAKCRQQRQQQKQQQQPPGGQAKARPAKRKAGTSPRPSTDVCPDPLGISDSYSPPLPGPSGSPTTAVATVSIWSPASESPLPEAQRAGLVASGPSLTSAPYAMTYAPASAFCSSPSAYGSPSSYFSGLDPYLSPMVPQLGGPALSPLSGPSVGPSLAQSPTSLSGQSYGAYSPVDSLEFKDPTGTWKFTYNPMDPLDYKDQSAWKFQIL", "conditions": "protein: recombinant; tags: N-terminal GST; dsDNA, one strand shown", "procedure,_shortened": "as §1"}, "[10]": {"biological_target": "ETV1 (Homo sapiens, UniProt P50549 1-477)", "sequence (P50549 whole entry)": "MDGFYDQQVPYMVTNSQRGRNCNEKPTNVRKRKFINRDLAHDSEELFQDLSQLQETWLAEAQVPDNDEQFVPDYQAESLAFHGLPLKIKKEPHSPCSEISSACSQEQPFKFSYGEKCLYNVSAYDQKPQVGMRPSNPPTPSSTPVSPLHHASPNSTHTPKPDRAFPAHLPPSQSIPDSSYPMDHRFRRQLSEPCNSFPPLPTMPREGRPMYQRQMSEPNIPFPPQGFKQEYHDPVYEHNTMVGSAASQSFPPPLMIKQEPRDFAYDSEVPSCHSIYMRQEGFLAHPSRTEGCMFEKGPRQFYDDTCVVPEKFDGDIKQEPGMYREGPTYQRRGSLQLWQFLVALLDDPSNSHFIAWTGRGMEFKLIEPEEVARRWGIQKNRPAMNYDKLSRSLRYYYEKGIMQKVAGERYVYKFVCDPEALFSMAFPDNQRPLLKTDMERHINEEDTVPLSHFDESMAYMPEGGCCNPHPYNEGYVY", "conditions": "protein: recombinant; tags: N-terminal GST; dsDNA, one strand shown", "procedure,_shortened": "as §1"}}}
{"sequence": "CTAGCT", "values": [{"measurement": "binding signal", "setting": "[1]", "result": "1.29 fold enrichment (6-mer frequency, TF over GST control)"}, {"measurement": "binding signal", "setting": "[2]", "result": "1.31 fold enrichment (6-mer frequency, TF over GST control)"}, {"measurement": "binding signal", "setting": "[3]", "result": "1.53 fold enrichment (6-mer frequency, TF over GST control)"}, {"measurement": "binding signal", "setting": "[4]", "result": "1.59 fold enrichment (6-mer frequency, TF over GST control)"}, {"measurement": "binding signal", "setting": "[5]", "result": "1.29 fold enrichment (6-mer frequency, TF over GST control)"}, {"measurement": "binding signal", "setting": "[6]", "result": "1.35 fold enrichment (6-mer frequency, TF over GST control)"}, {"measurement": "binding signal", "setting": "[7]", "result": "1.31 fold enrichment (6-mer frequency, TF over GST control)"}, {"measurement": "binding signal", "setting": "[8]", "result": "1.07 fold enrichment (6-mer frequency, TF over GST control)"}, {"measurement": "binding signal", "setting": "[9]", "result": "1.31 fold enrichment (6-mer frequency, TF over GST control)"}, {"measurement": "binding signal", "setting": "[10]", "result": "1.24 fold enrichment (6-mer frequency, TF over GST control)"}]}
